Reference: PubChem BioAssay AID2825 (Sanford-Burnham Center for Chemical Genomics, 2010)
The whole screen tested about 330,000 compounds, of which about 1,300 (0.39%) were called active. The sample holds actives, similar compounds and a random draw of the others, so the mix is not that of the screen.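 How the source made its calls: active means inhibition of 50% or more; inactive means inhibition below 50%.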

assay: blockers of yeast NLRP3/ASC/caspase-1 reporter – luminescence, uHTS, primary screen (AID 2825); settings: Yeast reconstituted NLRP3/ASC/caspase-1, beta-gal luminescence, 24 h; at 10 µM; active compounds read high;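 further: plate controls were induced DMSO wells for no effect and uninduced yeast grown without galactose for full effect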

SMILES | inhibition
CN(C)P(=S)(Nc1ccccc1)C(Cl)(Cl)Cl (stereo not given) | 24.4% (inactive)
CN(C)CC1CCCCC1=O (stereo not given) | 16.4% (inactive)
O=c1c2ccccc2nc(-c2ccco2)n1-c1ccc(Br)cn1 | 15.6% (inactive)
CC1=C2C(=O)C3C(CC=C4CC(OC5OC(O)C(O)C(O)C5CO)CCC43C)C2CCC12OC1CC(C)CNC1C2C (stereo not given) | 32.4% (inactive)
Cc1nc2nc(C)c(CCC(=O)N3CCC4(CC3)OCCO4)c(C)n2n1 | 11.1% (inactive)
COC(=O)C(O)(c1ccc(NC(=O)c2ccco2)c(OC)c1)C(F)(F)F (stereo not given) | 6.52% (inactive)
COCCNC(=O)CN1C2CCC1CC(O)(c1cccnc1)C2 (stereo not given) | 21.8% (inactive)
Cc1cc2ccccn2c1C(C[N+](=O)[O-])c1c(F)cccc1Cl (stereo not given) | 58.8% (active)
CNC(=S)N/N=C1\C2CN3CCN(C2)CC1(c1ccccc1)C3 | 2.33% (inactive)
C/C=C/CC1(CC)C(=O)NC(=S)NC1=O | 0.922% (inactive)
Cc1ccc(-c2nc3ccccc3c(=O)n2-c2ccc(Br)cn2)cc1 | 54.6% (active)
C[C@]12CCC3C(CC[C@H]4C[C@@H](O)CC[C@]34C)C1CC[C@@H]2O (stereo not given in full) | 63.7% (active)
COc1ccc2[nH]c3c(c2c1)CCN[C@H]3C | 10% (inactive)
N=c1ccccn1Cc1ccccc1 | 1.04% (inactive)
c1cc2c(cc1[C@H]1OC[C@H]3[C@@H]1CO[C@@H]3c1ccc3c(c1)OCO3)OCO2 | 15.5% (inactive)
C[N+]1(C)CCOC(O)(c2ccc(-c3ccc(C4(O)C[N+](C)(C)CCO4)cc3)cc2)C1 (stereo not given) | 5.92% (inactive)
O=C1/C(=C\c2ccc3c(c2)OCO3)N2CCC1CC2 | 50.3% (active)
CSC1=NP(=S)(SC)N(C)c2nc3n(c21)CCC3 (stereo not given) | 14.6% (inactive)
CCCCCCCCCCCCn1ccc(=N)cc1 | 74.5% (active)
Cc1cc(OCc2cc(C(=O)O)oc2C)c2c3c(c(=O)oc2c1)CCCC3 | 13.3% (inactive)
O=C(C1CC(=O)N(C2CCCC2)C1)N1CCC2(CC1)OCCO2 (stereo not given) | 25.3% (inactive)
COC(=O)C1=C(c2ccc3ccccc3c2)C[C@@H]2CC[C@H]1N2C(=O)NCCO | -5.73% (inactive)
CCN1CCN(c2nc3c(c(=O)[nH]2)CCC3)CC1 | 9.34% (inactive)
c1cc2c(cc1C1OCC3C(c4ccc5c(c4)OCO5)OCC13)OCO2 (stereo not given) | 16.8% (inactive)
Cc1ccc2c(c1)=C/C(=C\c1c(O)[nH]c(=O)[nH]c1=O)C(=O)N=2 | 8.15% (inactive)
NCCc1ccc(S(=O)(=O)F)cc1 | 13.1% (inactive)
C[C@]12CC[C@H](O)CC1=C([N+](=O)[O-])CC1C2CC[C@@]2(C)C1CC[C@@H]2O (stereo not given in full) | 21.9% (inactive)
C[C@]12CC[C@H](O)C[C@H]1CC[C@@H]1C2CC[C@]2(C)[C@@H](C3=CC(=O)OC3)[C@@H](O)C[C@]12O (stereo not given in full) | 8.26% (inactive)
C[C@]12CCC3C(CC[C@H]4C[C@@H](O)CC[C@]34C)C1C[C@@H](O)[C@H]2O (stereo not given in full) | 50.2% (active)
O=c1c2ccccc2nc(-c2ccccc2)n1-c1ccccn1 | -1.57% (inactive)
